This is a sample that favours compounds with a hit; in the whole collection about 10% have one here.
HEK cytotox = Cytotoxic Profiling in HEK 293 Cell Line of Diverse Libraries Using Quantitative High-Throughput Screening | 6.6% of 94,000 active | HEK 293 viability, ATP luminescence (CellTiter-Glo), 48-72 h | Potency, µM (doses to about 115 µM), without a hit: at the top dose activity change, negative = cytotoxicity, hits mostly inhibitors; further: on the % scale 0 is the no-effect control and ±100 the full control effect; nearly all actives have a fitted effect of over 60% in size
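Luminescence from cellular ATP, measured with CellTiter-Glo, indicates HEK 293 viability. Cells plated at 250 cells/well are treated with compound for 48 or 72 hr at 37 degree Celsius before reagent addition.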
FLuc inh = Firefly luciferase inhibition profiling of diverse chemical library using quantitative high-throughput screening; purified P. pyralis luciferase, luminescence, biochemical; Potency, µM (highest dose often 115 µM), hits mostly inhibitors; 2.5% of 76,000 active; further: on the % scale 0 is the no-effect control and ±100 the full control effect; nearly all actives have a fitted effect of over 65% in size
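FLuc 10nM, D-luciferin 10uM, ATP 10uM, Mg acetate 10mM, Tris acetate pH 7.5, Tween/BSA; cpd qHTS; enzyme added last; CCD luminescence.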
GPT2 inh = Primary qHTS assay for inhibitors of Glutamate pyruvate transaminase 2 (GPT2); Alanine aminotransferase 2 (Homo sapiens), Q8TD30; Recombinant GPT2, coupled pyruvate oxidase/HRP Amplex Red fluorescence; Potency, µM (titrated, usually from 57.7 µM), inactives show top-dose activity change, negative = inhibition, hits mostly inhibitors; 0.25% of 100,000 active; further: on the % scale 0 is the no-effect control and ±100 the full control effect; nearly all actives have a fitted effect of over 60% in size
Target sequence (Q8TD30 whole entry, looked up): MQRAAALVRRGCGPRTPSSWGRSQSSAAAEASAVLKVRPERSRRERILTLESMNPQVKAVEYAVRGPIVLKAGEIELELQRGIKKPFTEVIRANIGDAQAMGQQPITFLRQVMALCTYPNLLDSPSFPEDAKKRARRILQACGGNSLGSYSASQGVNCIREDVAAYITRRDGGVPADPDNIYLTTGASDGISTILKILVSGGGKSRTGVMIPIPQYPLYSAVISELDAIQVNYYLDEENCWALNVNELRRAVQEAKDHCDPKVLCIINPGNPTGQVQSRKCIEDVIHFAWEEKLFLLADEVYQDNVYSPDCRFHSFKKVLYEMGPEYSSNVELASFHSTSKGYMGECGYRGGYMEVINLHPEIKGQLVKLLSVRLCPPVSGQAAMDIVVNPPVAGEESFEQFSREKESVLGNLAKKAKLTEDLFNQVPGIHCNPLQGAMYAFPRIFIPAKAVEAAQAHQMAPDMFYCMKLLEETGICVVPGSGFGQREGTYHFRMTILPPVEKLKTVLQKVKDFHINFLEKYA
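Recombinant GPT2 (10ng/uL) with 250uM a-KG and 2mM L-alanine, 30 min at room temperature, in HEPES pH 7.5 buffer. Pyruvate detected by pyruvate oxidase/HRP/Amplex Red fluorescence after 30 min in the dark; AOA (50uM) as positive control.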
NIH3T3 tox = Cytotoxic Profiling in NIH 3T3 Cell Line of Diverse Libraries Using Quantitative High-Throughput Screening. NIH 3T3 viability, CellTiter-Glo ATP luminescence, 48-72 h. Potency, µM (top dose mostly 96.7 µM), for the others: at the highest dose activity change, negative = cytotoxicity, most hits filed as inhibitors. 4.3% of 94,000 active. AID 1345082, 2018; further: on the % scale 0 is the no-effect control and ±100 the full control effect; nearly all actives have a fitted effect of over 55% in size
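Cytotoxicity is measured as loss of cellular ATP: NIH 3T3 cells (400/well) are exposed to compound for 48 or 72 hr at 37 °C, then CellTiter-Glo luminescence is imaged after 10 min at room temperature.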
NPR1 antag = Natriuretic polypeptide receptor (hNpr1) antagonism - Primary qHTS; 1.6% of 76,000 active; Potency, µM (doses to about 46.3 µM), inactives show at the top dose activity change, negative = inhibition, hits mostly inhibitors; HEK293 hNpr1 GloSensor cGMP, ANP-stimulated luminescence; Atrial natriuretic peptide receptor 1 (Homo sapiens), P16066; calls by dose curve; further: on the % scale 0 is the no-effect control and ±100 the full control effect; nearly all actives have a fitted effect of over 60% in size
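Compound pre-incubated 30 min at room temperature on GloSensor-loaded HEK293 cells stably carrying hNpr1 and the pGS-40F cGMP biosensor. Stimulation uses hNppA at 0.1 nM final; luminescence is taken at baseline and 20 min post-agonist.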
Npr1 antag conf = Natriuretic polypeptide receptor (hNpr1) antagonism - Confirmation; shares compounds with NPR1 antag; HEK293 hNpr1 cGMP GloSensor luminescence, ANP-stimulated; Potency, µM (doses to about 57.6 µM), inactives show at the highest dose activity change, negative = inhibition, most hits filed as inhibitors; 76% of 1,400 active; calls by dose curve; further: nearly all actives have a fitted effect of over 70% in size
NPR2 antag = Natriuretic polypeptide receptor (hNpr2) antagonism - Subtype selectivity assay. shares compounds with NPR1 antag. HEK293 hNpr2 GloSensor cGMP luminescence, CNP-stimulated. Potency, µM (highest dose often 57.6 µM), inactives show top-dose activity change, negative = inhibition, most hits filed as inhibitors. 67% of 1,400 active; calls by dose curve; further: nearly all actives have a fitted effect of over 70% in size
FLuc counter = Natriuretic polypeptide receptor (hNpr1) antagonism - Confirmation firefly luciferase (FLuc) inhibition counterscreen. purified FLuc enzyme, luminescence, Km substrate. shares compounds with NPR1 antag. AID 1347047, 2019. 0.7% of 1,400 active. Potency, µM (top dose mostly 57.6 µM), for inactives: at the highest dose activity change, negative = inhibition, actives largely listed as inhibitors; further: 0% is about no effect
GloSensor ctrl = Natriuretic polypeptide receptor (hNpr1) antagonism - Counterscreen GloSensor control cell line | 69% of 1,400 active | shares compounds with NPR1 antag | AID 1347051, 2019 | Potency, µM (top dose mostly 57.6 µM), for the others: at the highest dose activity change, negative = inhibition, usual class: inhibitors | HEK293 GloSensor cGMP, SNP-stimulated, luminescence; calls by dose curve; further: on the % scale 0 is the no-effect control and ±100 the full control effect; nearly all actives have a fitted effect of over 70% in size
The depositor's hits bear a star; [ ] = remark or other dose. Unless noted, the call rests on the fitted dose curve; in most records, active means well fitted curve in the direction sought with a large enough effect; inconclusive means small, poorly fitted or top-dose-only effect, or another doubt; inactive means no such curve, though single readings can be large; an effect the other way counts as inactive or inconclusive. Potency means the concentration at half of the fitted maximal effect.

How did Cc1ccc(C(=O)N2CCC(C(=O)N3CCCC(c4nc5ccncc5[nH]4)C3)CC2)cc1 (centres undefined) do in these assays?
HEK cytotox: -4%; GPT2 inh: inconclusive; NIH3T3 tox: -16%

What do the screens show for `COc1ccc(C2Cn3nnc(C(=O)N4CCN(C(=O)CCc5ccccc5)CC4)c3CO2)cc1` (centres undefined)?
HEK cytotox: inconclusive; FLuc inh: inactive; GPT2 inh: -5%; NIH3T3 tox: -27%; NPR1 antag: inconclusive; Npr1 antag conf: 24µM*; NPR2 antag: inconclusive; FLuc counter: 2%; GloSensor ctrl: 22µM*

Results for COc1ccc(C2=NOC3(CCN([S+](=O)([O-])c4cccc(C(F)(F)F)c4)C3)C2)cc1 (centres undefined) ?
HEK cytotox: inconclusive; FLuc inh: inactive; GPT2 inh: -8%; NIH3T3 tox: inconclusive; NPR1 antag: 16µM*; Npr1 antag conf: inconclusive; NPR2 antag: 31µM*; FLuc counter: 4%; GloSensor ctrl: inconclusive

How did CC(C)c1noc(-c2cn(C3CCN(C(=O)c4cccc(Cl)c4)C3)nn2)n1 (centres undefined) do in these assays?
HEK cytotox: inconclusive; FLuc inh: inactive; GPT2 inh: -1%; NIH3T3 tox: inconclusive; NPR1 antag: inconclusive; Npr1 antag conf: 24µM*; NPR2 antag: 27µM*; FLuc counter: 7%; GloSensor ctrl: 22µM*

What do the screens show for `CC(C)c1ccc(NC(=O)c2cc3n(n2)CC(c2ccc(Cl)cc2)OC3)cc1` (centres undefined)?
HEK cytotox: inconclusive; FLuc inh: inactive; GPT2 inh: 1%; NIH3T3 tox: -20%; NPR1 antag: 10µM*; Npr1 antag conf: 14µM*; NPR2 antag: inconclusive; FLuc counter: -15%; GloSensor ctrl: 11µM*

How did COc1ccccc1CNC(=O)C1CCN(c2cc(C(F)(F)F)ncn2)CC1 do in these assays?
HEK cytotox: inconclusive; FLuc inh: inactive; GPT2 inh: 1%; NIH3T3 tox: -27%; NPR1 antag: -10%

What do the screens show for `O=C(c1ccc(F)cc1F)N1CCC2(CC1)N=C(c1ccc(Br)cc1)NO2`?
HEK cytotox: inconclusive; FLuc inh: inactive; GPT2 inh: 2%; NIH3T3 tox: inconclusive; NPR1 antag: 11µM*; Npr1 antag conf: 17µM*; NPR2 antag: 15µM*; FLuc counter: -2%; GloSensor ctrl: 12µM*

Results for COc1cccc(CC(=O)N2C[C@@H](CO)[C@H](c3nc(C4CC4)no3)C2)c1 ?
HEK cytotox: inactive; FLuc inh: inactive; GPT2 inh: -2%; NIH3T3 tox: -10%; NPR1 antag: 1%
